Measurements from PubChem BioAssay AID540321 (Johns Hopkins Ion Channel Center, 2011).
Calls of active or inactive are those of the source.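 How the source made its calls: active means Inhibition of the Kir2.1 potassium channel over 30% at some tested dose, plus a fitted dose response curve; inactive means no Kir2.1 inhibition at any dose, or no curve fitted.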

What follows are compounds tested against Inward rectifier potassium channel 2 (Mus musculus) (UniProt P35561) (assay: off-target blockade of inward rectifier Kir2.1 – cell-based, FluxOR thallium flux, CRC round 2, selectivity assay for KCNK9 inhibitor project, SAR follow-up (AID 540321)). Conditions: Kir2.1-expressing cells; series mostly up to 30 µM; fluorescence ratio, lower = inhibition: at the top concentration.
Sequence of Inward rectifier potassium channel 2 (Mus musculus) (P35561 whole entry, looked up): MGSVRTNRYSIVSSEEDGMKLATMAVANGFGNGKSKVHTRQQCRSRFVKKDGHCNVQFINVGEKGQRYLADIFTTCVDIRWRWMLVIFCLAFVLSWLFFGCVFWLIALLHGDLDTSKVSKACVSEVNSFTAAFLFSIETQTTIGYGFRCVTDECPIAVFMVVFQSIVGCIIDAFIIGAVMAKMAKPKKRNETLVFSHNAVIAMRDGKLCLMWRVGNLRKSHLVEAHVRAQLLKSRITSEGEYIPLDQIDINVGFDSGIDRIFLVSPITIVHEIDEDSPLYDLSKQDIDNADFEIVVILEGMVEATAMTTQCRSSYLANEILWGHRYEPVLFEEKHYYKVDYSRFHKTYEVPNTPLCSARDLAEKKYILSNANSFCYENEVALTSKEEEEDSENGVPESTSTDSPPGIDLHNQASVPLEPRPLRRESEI

Fluorescence ratio, lower = inhibition, inactive:
CCOc1ccccc1NC(=O)c1cccc(NC(=O)c2cccc(OC)c2)c1 1.66
CC(C1CC2CCC1C2)n1c(C2CCOC2)n[nH]c1=S (centres undefined) 1.79
CCOc1ccccc1NC(=O)c1cccc(NC(=O)c2ccccc2Cl)c1 1.21
O=C(Nc1cccc(NC(=O)c2cccnc2)c1)c1ccccc1 1.57
CCOc1ccccc1NC(=O)c1cccc(NC(=O)C(C)(C)C)c1 1.83
COc1ccccc1NC(=O)c1cccc(NC(=O)c2ccccc2OC)c1 1.93
CCOc1ccccc1NC(=O)c1cccc(NC(=O)c2ccccc2OC(F)(F)F)c1 1.71
COc1cccc(C(=O)Nc2cccc(NC(=O)c3ccccc3)c2)c1 1.59
CCOc1ccccc1NC(=O)c1cccc(NC(=O)c2ccccc2C)c1 1.36
O=C(Nc1cccc(NC(=O)c2cccc(F)c2)c1)c1ccccc1 1.62
Cc1cccc(C(=O)Nc2ccccc2NC(=O)c2ccccc2)c1 1.62
CCOc1ccccc1NC(=O)c1cccc(NC(=O)CC2CCCC2)c1 1.67
CCOc1ccccc1NC(=O)c1cccc(NC(=O)c2cccc(Cl)c2)c1 1.84
Cc1cccc(C(=O)Nc2cccc(NC(=O)c3ccc(C(F)(F)F)cc3)c2)c1 1.6
O=C(Nc1ccccc1Cl)c1cccc(NC(=O)C2CCCC2)c1 1.34
Cc1cccc(C(=O)Nc2cccc(NC(=O)c3ccco3)c2)c1 1.75
CC(C1CC2CCC1C2)n1c(-c2cccc(Cl)c2)n[nH]c1=S (centres undefined) 1.62
CC(C1CC2CCC1C2)n1c(-c2ccsc2)n[nH]c1=S (centres undefined) 1.42
COc1cccc(OC)c1C(=O)Nc1cccc(NC(=O)c2cccc(C)c2)c1 1.74
